From PubChem BioAssay
In the library only some 6.6% were active in any assay of this set; here they are far more common.
NR3A LBD binder: modulates the human NR3A ligand-binding domain; NR3A LBD differential scanning fluorimetry, Tm shift; 0% = protein alone, 100% = glycine-bound protein; Tm shift relative to glycine control, % at 25 µM; 340,000 compounds, 2.5% hits;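 active = melting temperature shift of at least 10% of the positive control shift, at one fixed dose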
Mdm2 MdmX PPI: disrupts the human Mdm2-MdmX interaction; SaOS-2 split-luciferase Mdm2/MdmX complementation, luminescence; AID 485346; O15151+Q00987; 330,000 compounds, 3% hits; inhibition, % at 8 µM;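 active = inhibition of at least 50% at 8 µM in the primary screen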
Target sequence (O15151 whole entry, looked up): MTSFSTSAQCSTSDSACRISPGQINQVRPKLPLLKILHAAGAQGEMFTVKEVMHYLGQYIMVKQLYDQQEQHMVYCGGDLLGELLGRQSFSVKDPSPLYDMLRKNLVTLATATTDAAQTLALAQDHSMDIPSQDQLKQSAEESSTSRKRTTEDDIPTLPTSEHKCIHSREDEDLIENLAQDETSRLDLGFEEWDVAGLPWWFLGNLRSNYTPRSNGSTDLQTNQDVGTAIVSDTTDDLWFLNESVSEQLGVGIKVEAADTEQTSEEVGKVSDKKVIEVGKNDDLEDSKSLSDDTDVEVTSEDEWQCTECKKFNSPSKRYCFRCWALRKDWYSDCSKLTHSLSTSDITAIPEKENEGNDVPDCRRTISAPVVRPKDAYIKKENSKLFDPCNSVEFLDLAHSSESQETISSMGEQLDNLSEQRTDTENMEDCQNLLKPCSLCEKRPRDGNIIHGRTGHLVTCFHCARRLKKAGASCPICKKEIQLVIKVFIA
Target sequence (Q00987 whole entry, looked up): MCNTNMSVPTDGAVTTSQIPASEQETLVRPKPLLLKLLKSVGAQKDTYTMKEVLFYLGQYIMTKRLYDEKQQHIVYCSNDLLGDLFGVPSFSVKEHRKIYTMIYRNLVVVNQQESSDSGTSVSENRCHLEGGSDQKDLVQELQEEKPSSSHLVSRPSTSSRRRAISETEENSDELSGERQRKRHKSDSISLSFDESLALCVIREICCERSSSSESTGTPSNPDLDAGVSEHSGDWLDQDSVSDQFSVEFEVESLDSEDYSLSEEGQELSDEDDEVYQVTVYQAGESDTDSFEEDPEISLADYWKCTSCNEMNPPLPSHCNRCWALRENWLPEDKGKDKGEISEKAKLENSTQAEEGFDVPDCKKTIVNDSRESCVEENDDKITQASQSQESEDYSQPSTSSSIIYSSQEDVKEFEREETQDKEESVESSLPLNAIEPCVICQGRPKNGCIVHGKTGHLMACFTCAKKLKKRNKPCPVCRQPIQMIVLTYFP
MPTP inh: permeability transition pore inhibition; 360,000 compounds, 1.4% hits; isolated mouse mitochondria, Ca2+ swelling absorbance, 30 min; inhibition, % at 10 µM;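 active = inhibition of 50% or more, scaled per plate between neutral and stimulator controls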;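 also: 0% = DMSO wells given calcium and 100% = 1 mM EGTA wells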
CSC inhib: cancer stem cell inhibition; cancer stem cell-like cells viability, luminescence; inhibition, % at 7.5 µM; 300,000 compounds, 1.1% hits; AID 2717; in the data active = inhibition above about 75%; tested in HMLE shEcad cells
Beta cell apopt: beta cell apoptosis inhibition; 300,000 compounds, 0.8% hits; AID 435005; protection from apoptosis, % (concentration not given with the values); INS-1E cytokine-induced death, ATP luminescence, 48 h; percent of positive-control rescue, neutral wells zero;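 active = Every replicate reaches about 75%, or at least half do and their mean reaches it too, limit read from the data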;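 also: 0% = cytokine-treated negative control wells and 100% = positive control rescue; higher means more ATP so stronger rescue from cytokine killing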
Gli-Sufu block: antagonists of Gli-Sufu signaling | inhibition, % at 5 µM | AID 588413 | Sufu-KO-LIGHT fibroblasts, Gli luciferase reporter luminescence | 340,000 compounds, 0.74% hits;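 active = inhibition above about 55%, limit read from the data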;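 also: 0% = DMSO-treated cells and 100% = wells with medium but no cells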
Mdm2 MdmX conf: human Mdm2/MdmX binding inhibition, confirmed; shares compounds with Mdm2 MdmX PPI; luminescent assay; inhibition, % at 8 µM; 10,000 compounds, 55% hits; AID 489028; in the data active = inhibition above about 40%
FLuc counter: full-length luciferase inhibition in Mdm2/MdmX counter-screen; shares compounds with Mdm2 MdmX PPI; SaOS-2 full-length luciferase counterscreen, luminescence; inhibition, % at 8 µM; 6,200 compounds, 77% hits;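 active = mean inhibition at 8 µM reaching about 37%, which flags the compound as non-specific, limit read from the data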;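 also: p53-null SaOS-2 cells with luciferase driven by a doxycycline-inducible promoter; compound on cells about two nights before reading with doxycycline added after day one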
Starred values were filed as active, the others as inactive.

COc1cc(/C=C2/CCCC(C(=O)C(F)(F)F)=C2O)ccc1O was read as NR3A LBD binder -1, Mdm2 MdmX PPI 7, MPTP inh 3, CSC inhib -5, Beta cell apopt -2 and Gli-Sufu block 3.
Screening Cn1cc(C(=O)c2ccc(Cl)cc2Cl)cc1C(=O)N/N=C(\N)COc1ccc(Cl)cc1Cl returned NR3A LBD binder -1, Mdm2 MdmX PPI 67*, MPTP inh 3, CSC inhib -17, Beta cell apopt 19, Gli-Sufu block 7, Mdm2 MdmX conf 41* and FLuc counter 40*.
For N#C/C(=C/c1ccc(Br)o1)C(N)=S the results were Mdm2 MdmX PPI 76*, CSC inhib 40, Beta cell apopt 4, Mdm2 MdmX conf 43* and FLuc counter 64*.
NC(=O)CSc1oc(-c2ccco2)nc1S(=O)(=O)c1ccc(Br)cc1 was read as NR3A LBD binder 3, Mdm2 MdmX PPI 14, MPTP inh 1, CSC inhib -9, Beta cell apopt -8 and Gli-Sufu block -1.
CC1=C(C(=O)N2CCOCC2)CC(CC(=O)NCc2ccco2)C(=O)N1CCC1=CCCCC1 (centres undefined) was read as MPTP inh 1.
Screening CCOC(=O)c1c(NC(=O)COc2ccccc2OCC)sc2c1CC(C)(C)NC2(C)C returned NR3A LBD binder -2, Mdm2 MdmX PPI 97*, MPTP inh 30, CSC inhib 2, Beta cell apopt 11, Gli-Sufu block 21, Mdm2 MdmX conf 34 and FLuc counter 90*.
Screening CC(C)C(=O)NC(c1ccc(Cl)cc1Cl)c1ccc2cccnc2c1O (centres undefined) returned NR3A LBD binder -6, Mdm2 MdmX PPI 84*, MPTP inh 2, CSC inhib 100*, Gli-Sufu block 28, Mdm2 MdmX conf 91* and FLuc counter 22.
Screening Fc1ccc(Nc2nc(N3CCOCC3)c3ccccc3n2)cc1 returned NR3A LBD binder -1, Mdm2 MdmX PPI 52*, MPTP inh 1, Beta cell apopt 19, Gli-Sufu block 23 and Mdm2 MdmX conf 29.
`Cc1c(NC(=O)c2cc(-c3ccccc3)nc3ccccc23)c(=O)n(-c2ccccc2)n1C` gave NR3A LBD binder -1, Mdm2 MdmX PPI 20, MPTP inh 0, CSC inhib -1, Beta cell apopt 3 and Gli-Sufu block 3.
`CCC(C(=O)NCc1ccco1)n1nc(C)n2c(cc3occc32)c1=O` (centres undefined) gave NR3A LBD binder -1, Mdm2 MdmX PPI 13, MPTP inh 0, CSC inhib -8, Beta cell apopt 0 and Gli-Sufu block -4.
For Cc1sc2c(c1C)C(=O)/C(=C\Nc1ccccn1)S(=O)(=O)N2C the results were NR3A LBD binder 3, Mdm2 MdmX PPI 11, MPTP inh 2, CSC inhib 0, Beta cell apopt -2 and Gli-Sufu block 7.
Cc1nc(C(=O)Nc2ccccc2)sc1C1(C)CC(c2cccc([N+](=O)[O-])c2)=NO1 (centres undefined) was read as NR3A LBD binder -7, Mdm2 MdmX PPI 85*, MPTP inh -3, CSC inhib 10, Beta cell apopt 3, Gli-Sufu block -12, Mdm2 MdmX conf 63* and FLuc counter 49*.
For S=c1[nH]nc(-c2cc3ccccc3o2)n1Cc1ccccc1 the results were NR3A LBD binder 2, Mdm2 MdmX PPI 29, MPTP inh 3, CSC inhib 0, Beta cell apopt -6 and Gli-Sufu block -3.
`COc1cccc(/C=N/NC(=O)CN2CC(c3ccccc3)CC2=O)c1O` (centres undefined) gave NR3A LBD binder -5, Mdm2 MdmX PPI 52*, MPTP inh 1, CSC inhib 58, Beta cell apopt 77*, Gli-Sufu block -9 and Mdm2 MdmX conf 30.
For COC(=O)c1cn(C(=O)/C=C/c2ccc(OC)c(OC)c2)c2ccccc12 the results were NR3A LBD binder -11, Mdm2 MdmX PPI 92*, MPTP inh 1, CSC inhib 59, Beta cell apopt 5, Gli-Sufu block 24, Mdm2 MdmX conf 66* and FLuc counter 39*.
`C[C@H](CO)N1C[C@H](C)[C@@H](CN(C)S(=O)(=O)c2cn(C)cn2)OCc2cn(nn2)CCCC1=O` gave MPTP inh 0.
Screening CC(C)(C)N(Cc1cc2ccccc2[nH]c1=O)C(=O)C1CCCCC1 returned NR3A LBD binder -1, Mdm2 MdmX PPI 62*, MPTP inh -1, CSC inhib 5, Beta cell apopt -4, Gli-Sufu block -4, Mdm2 MdmX conf 64* and FLuc counter 89*.
COCCn1c(SCC(=O)Nc2cc(C)on2)nc2cc(Cl)ccc2c1=O was read as NR3A LBD binder 2, Mdm2 MdmX PPI 64*, MPTP inh 2, Beta cell apopt 2, Gli-Sufu block -7 and Mdm2 MdmX conf 6.
For COc1ccc(C(=O)N/N=C(\Cc2ncc[nH]2)c2ccccc2)cc1 the results were NR3A LBD binder -3, Mdm2 MdmX PPI 54*, MPTP inh 0, CSC inhib 41, Beta cell apopt 56, Gli-Sufu block 15, Mdm2 MdmX conf 42* and FLuc counter 26.
Screening Cc1cccc(C)c1NC(=O)CN1C(=O)S/C(=C\c2cccn2C)C1=O returned NR3A LBD binder 5, Mdm2 MdmX PPI 80*, MPTP inh 0, CSC inhib -11, Beta cell apopt -9, Gli-Sufu block 1 and Mdm2 MdmX conf 2.
C=CCCC(=O)N(C)CCO was read as NR3A LBD binder 0, Mdm2 MdmX PPI 11, MPTP inh -2, CSC inhib -16, Beta cell apopt -11 and Gli-Sufu block -11.
Screening O=C(CCc1nc2ccccc2c(=O)[nH]1)Nc1nnc(SCc2ccc(Cl)cc2)s1 returned NR3A LBD binder -3, Mdm2 MdmX PPI 33, MPTP inh 0, CSC inhib -2, Beta cell apopt -1 and Gli-Sufu block 6.
Screening Cc1ccc(Cl)cc1NC(=O)CN1C(=O)COc2ccc(S(=O)(=O)N3CCOCC3)cc21 returned NR3A LBD binder 1, Mdm2 MdmX PPI -2, MPTP inh 1, CSC inhib -18, Beta cell apopt 5 and Gli-Sufu block -6.
Screening O=C(COc1ccc(S(=O)(=O)N2CCCC2)cc1)Nc1ccc2c(c1)OCCO2 returned NR3A LBD binder -3, Mdm2 MdmX PPI 10, MPTP inh -19, CSC inhib -2, Beta cell apopt 1 and Gli-Sufu block -12.
Screening O=C(Nc1cccc2ccccc12)c1ccco1 returned MPTP inh 1.
